Screening data deposited in PubChem BioAssay by National Center for Advancing Translational Sciences (NCATS).
Shown are actives, neighbours in structure and some others; about 2.4% of the full set was active somewhere.
D2 ag-1 = agonists of human D2 dopamine receptor | activation, % at 2 µM | HEK293 T-REx D2 cells, calcium flux agonist mode | 340,000 tested, 0.53% active;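 active = activation over 3 SD above normal in the single-dose calcium agonist read, cut at about 30% in these data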
Target sequence (P14416 whole entry, looked up): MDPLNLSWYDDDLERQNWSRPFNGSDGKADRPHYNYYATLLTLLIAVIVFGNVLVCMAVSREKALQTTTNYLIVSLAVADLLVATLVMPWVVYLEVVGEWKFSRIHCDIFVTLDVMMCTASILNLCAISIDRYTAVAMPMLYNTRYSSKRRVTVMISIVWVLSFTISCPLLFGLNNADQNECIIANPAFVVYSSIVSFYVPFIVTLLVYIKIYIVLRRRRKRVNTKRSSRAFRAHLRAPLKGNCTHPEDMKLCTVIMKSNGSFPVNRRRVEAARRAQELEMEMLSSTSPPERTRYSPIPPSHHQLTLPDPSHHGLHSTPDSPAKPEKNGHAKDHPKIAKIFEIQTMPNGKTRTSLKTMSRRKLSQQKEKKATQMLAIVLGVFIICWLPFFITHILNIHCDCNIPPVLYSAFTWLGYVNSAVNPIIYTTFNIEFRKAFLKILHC
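Tetracycline-induced HEK293 T-REx cells with force-coupled D2 receptor, plated overnight at 30 C, loaded with no-wash calcium dye. After a 10 s baseline, compound was pin-added and calcium flux read kinetically for 180 s; calcium rises flagged agonists.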
D2 ag-2 = activates the human D2 dopamine receptor. activation, % (concentration not given with the values). P14416. DiscoveRx PathHunter D2 beta-arrestin, luminescence, 90 min; 100% = 57 uM dopamine signal. 360,000 tested, 0.084% active; in the data active = activation above about 40%; inconclusive = between about 15% and that limit
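Agonist mode: compounds alone added to overnight-plated D2 PathHunter cells for 90 min at 37 C, with 57 uM final dopamine (EC100) defining full response. Beta-arrestin recruitment detected by chemiluminescent reagent, read after 1 h at ambient temperature.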
D2 antag = antagonizes the human D2 dopamine receptor; HEK293 TREx D2 cells, calcium flux, dopamine EC80; inhibition, % at 10 µM; 340,000 tested, 2% active; in the data active = inhibition above about 30%; inactive = below that, where a call was filed
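Inhibition of EC80 dopamine-driven calcium flux, recorded kinetically, defines activity here; cells are a tetracycline-induced HEK293 T-REx line expressing force-coupled D2.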
D2 PAM-1 = positive allosteric modulators of human D2 dopamine receptor | P14416 | HEK293 T-REx D2, calcium flux, EC20 dopamine potentiation | potentiation, % at 10 µM | 340,000 tested, 0.34% active | AID 485347;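 active = potentiation over 3 SD above the plate norm, cut at about 30% in these data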
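Calcium flux readout, no-wash dye, 1 read/s. Inducible HEK293 Trex D2 line, overnight 30 C. Compound alone 180 s (agonist flags), then EC20 dopamine, another 180 s to score potentiation.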
D2 PAM-2 = human D2 receptor positive allosteric modulation. potentiation, % (concentration not given with the values). DiscoveRx D2 beta-arrestin cells, luminescence, 90 min; 100% = 57 uM dopamine signal. AID 624464. 360,000 tested, 0.23% active; in the data active = potentiation above about 50%; inconclusive = mostly about 30% to 49%
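D2 cells co-treated with compound plus 50 nM dopamine (EC20) for 90 min at 37 deg C to detect potentiation. Beta-arrestin recruitment was read as enzyme-fragment luminescence after 1 h at ambient temperature. Full response was set by 57 uM dopamine.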
D3 arrestin ag = activates human D3 dopamine receptor beta-arrestin recruitment. shares compounds with D2 ag-1. Potency, µM (top dose mostly 76.9 µM), most hits filed as activators. 2,300 tested, 4% active. DiscoveRx D3 beta-arrestin cells, luminescence, 90 min; note: nearly all actives have a fitted effect of over 70% in size
D2 ag-3 = activates human D2 dopamine receptor in D3 counterscreen | 2,300 tested, 5.9% active | shares compounds with D2 ag-1 | Potency, µM (doses to about 76.9 µM), most hits filed as activators | DiscoveRx PathHunter D2 beta-arrestin, luminescence, 90 min; response scale: percent relative to full dopamine signal; note: nearly all actives have a fitted effect of over 70% in size
Numbers stand for hits. Unless noted, calls come from the whole dose curve; as a rule, active = well fitted activation curve with a large enough effect; inconclusive = small, poorly fitted or top-dose-only effect; inactive = flat fitted curve, though single readings scatter.

How did COc1cc(OC)cc(C(=O)N2CCC(N3CCN(c4ccccc4)CC3)CC2)c1 do in these assays?
D2 ag-1: 43; D2 ag-2: inactive; D2 antag: 37; D2 PAM-1: inactive; D2 PAM-2: inactive; D3 arrestin ag: inactive; D2 ag-3: inactive

How did COc1ccc(Br)cc1CN1CCN(C(=O)c2ccco2)CC1 do in these assays?
D2 ag-2: inactive; D2 PAM-2: inactive; D3 arrestin ag: inactive; D2 ag-3: inactive

Results for COC(=O)c1[nH]c2cccc(OC)c2c1NC(=O)CCN1CCN(c2ccccc2OC)CC1 ?
D2 ag-1: 53.1; D2 ag-2: inactive; D2 antag: 83.3; D2 PAM-1: inactive; D2 PAM-2: inactive; D3 arrestin ag: inactive; D2 ag-3: inactive

Results for COc1ccc(NC(=O)CCN2CCN(Cc3ccccc3)CC2)c(OC)c1 ?
D2 ag-1: inactive; D2 ag-2: inactive; D2 antag: 41; D2 PAM-1: inactive; D2 PAM-2: inactive; D3 arrestin ag: inactive; D2 ag-3: inactive

How did CCc1ccc(-c2cc(C)no2)cc1S(=O)(=O)N1CCN(c2ccc(OC)cc2)CC1 do in these assays?
D2 ag-1: inactive; D2 ag-2: inactive; D2 antag: inactive; D2 PAM-1: inactive; D2 PAM-2: inactive

What do the screens show for `COc1ccc(CNC(=O)[C@]2(C)CCC[C@@]3(C)C4CC[C@@]5(C)C[C@]4(CCC32)CC5=O)cc1` (stereo not given in full)?
D2 ag-1: inactive; D2 ag-2: inactive; D2 antag: inactive; D2 PAM-1: inactive; D2 PAM-2: inactive; D3 arrestin ag: inactive; D2 ag-3: inactive

What do the screens show for `CC(=O)c1ccc(S(=O)(=O)N2CCCC(N(C)CCc3ccccn3)C2)cc1` (stereo not given)?
D2 ag-1: 55; D2 ag-2: inactive; D2 antag: inactive; D2 PAM-1: inactive; D2 PAM-2: inactive; D3 arrestin ag: inactive; D2 ag-3: inactive

How did CN(C)/C=C1\C(=O)Nc2ccccc21 do in these assays?
D2 ag-1: inactive; D2 ag-2: inactive; D2 antag: inactive; D2 PAM-1: inactive; D2 PAM-2: inactive

How did COc1ccc(-c2ccc(=O)n(CC(=O)Nc3ccccc3C(F)(F)F)n2)cc1 do in these assays?
D2 ag-1: inactive; D2 PAM-1: inactive

What do the screens show for `COCCNC(=O)c1cc(Sc2ccc(F)cc2F)nc2ccccc12`?
D2 ag-1: inactive; D2 PAM-1: inactive

What do the screens show for `Cc1cc(C)nc(N2CCC(C(=O)NCc3cccs3)CC2)n1`?
D2 ag-1: 31; D2 ag-2: inactive; D2 antag: inactive; D2 PAM-1: inactive; D2 PAM-2: inactive; D3 arrestin ag: inactive; D2 ag-3: inactive

Results for O=C(Cc1ccc(Cl)cc1)SCc1ccccc1 ?
D2 ag-1: inactive; D2 ag-2: inactive; D2 antag: inactive; D2 PAM-1: inactive; D2 PAM-2: inactive; D3 arrestin ag: inactive; D2 ag-3: inactive

What do the screens show for `Cc1oc(-c2cccc(Cl)c2)nc1CN1CCC(C(=O)NCCCN2CC(C)CC(C)C2)CC1` (stereo not given)?
D2 ag-1: 34.8; D2 ag-2: inactive; D2 antag: inactive; D2 PAM-1: inactive; D2 PAM-2: inactive; D3 arrestin ag: inactive; D2 ag-3: inactive

How did CCOC(=O)c1c(-c2ccc(C)cc2)csc1NC(=O)c1cc(=O)c2cc(C)ccc2o1 do in these assays?
D2 ag-1: inactive; D2 PAM-1: inactive

What do the screens show for `CCOC(=O)c1sc(NC(=O)c2ccc(Cl)s2)cc1C`?
D2 ag-1: inactive; D2 ag-2: inactive; D2 antag: inactive; D2 PAM-1: inactive; D2 PAM-2: inactive

Results for O=C(NCCCN1CCN(c2ccccc2F)CC1)C1CCC(=O)N1C1CCCC1 (stereo not given) ?
D2 ag-1: 72.2; D2 ag-2: inactive; D2 antag: 66.4; D2 PAM-1: inactive; D2 PAM-2: inactive; D3 arrestin ag: inactive; D2 ag-3: inconclusive

What do the screens show for `COc1ccc(NC(=O)c2c(NC(=O)C(F)(F)F)sc3c2CCCCC3)cc1`?
D2 ag-1: inactive; D2 PAM-1: inactive

What do the screens show for `CC1=C(C(=O)OC2CCCCC2)C(c2cccnc2)n2nnnc2N1` (stereo not given)?
D2 ag-1: 61.0; D2 ag-2: inactive; D2 antag: inactive; D2 PAM-1: inactive; D2 PAM-2: inactive; D3 arrestin ag: inactive; D2 ag-3: inactive

What do the screens show for `Nc1c(Cl)ncnc1NCC(O)CO` (stereo not given)?
D2 ag-1: inactive; D2 ag-2: inactive; D2 antag: inactive; D2 PAM-1: inactive; D2 PAM-2: inactive; D3 arrestin ag: inactive; D2 ag-3: inactive

How did Cc1ccc(S(=O)(=O)c2nnn3c2nc(NCCCN2CCCC2=O)c2ccccc23)cc1C do in these assays?
D2 ag-1: inactive; D2 ag-2: inactive; D2 antag: inactive; D2 PAM-1: inactive; D2 PAM-2: inactive

Results for N/C(=N\OC(=O)c1ccc(Cl)cc1Cl)c1ccccn1 ?
D2 ag-1: inactive; D2 ag-2: inactive; D2 antag: inactive; D2 PAM-1: inactive; D2 PAM-2: inactive

What do the screens show for `CC(CCc1ccccc1)NCC(O)c1ccc(O)c(C(N)=O)c1` (stereo not given)?
D2 ag-1: 72; D2 ag-2: inactive; D2 antag: 67; D2 PAM-1: inactive; D2 PAM-2: inactive; D3 arrestin ag: inactive; D2 ag-3: inconclusive

What do the screens show for `O=C(c1ccccc1)C1CN(Cc2ccccc2)CCC1(O)c1ccccc1` (stereo not given)?
D2 ag-1: 64.8; D2 ag-2: inactive; D2 antag: 45.3; D2 PAM-1: inactive; D2 PAM-2: inactive; D3 arrestin ag: inactive; D2 ag-3: inactive

What do the screens show for `CCCN(CCC)CCCNC(=O)C1CCCN(S(=O)(=O)c2cccc3nsnc23)C1` (stereo not given)?
D2 PAM-1: inactive

How did COc1ccc(CN2CCN(C(=O)c3ccco3)CC2)cc1OC do in these assays?
D2 ag-1: 86; D2 ag-2: 84; D2 antag: 60; D2 PAM-1: inactive; D2 PAM-2: inconclusive; D3 arrestin ag: inconclusive; D2 ag-3: 16µM

What do the screens show for `Cc1cc(=O)[nH]c(SCC(=O)Nc2ccc(F)cc2)c1C#N`?
D2 ag-1: inactive; D2 ag-2: inactive; D2 antag: inactive; D2 PAM-1: inactive; D2 PAM-2: inactive

Results for COc1ccc(OC)c(NC(=O)CCN2CCN(C/C=C/c3ccccc3)CC2)c1 ?
D2 ag-1: 49; D2 ag-2: inactive; D2 antag: inactive; D2 PAM-1: inactive; D2 PAM-2: inactive; D3 arrestin ag: inactive; D2 ag-3: inactive
